In publication PMC5540273 (PLoS ONE, 2017):
Like-named read-outs stand apart in the source and are kept apart here.

Assays:
Conditions in all cases: n = 1
PHKG1 = tested on: PHKG1
PHKG2 = tested on: PHKG2
PIK3C2B = tested on: PIK3C2B
PIK3C2G = tested on: PIK3C2G
PIK3CA = tested on: PIK3CA
PIK3CB = tested on: PIK3CB
PIK3CD = tested on: PIK3CD
PIK3CG = tested on: PIK3CG
PIK4CB = tested on: T1, PIK4CB
T1 construct: gene PI4KB

PIKFYVE = tested on: PIKFYVE
[1] = concentration: 1 μM, replicates: in singlicate
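Further: KINOMEscan kinase panel screen.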

Compound	%Inh (PHKG1; [1]) [%]	%Inh (PHKG2; [1]) [%]	%Inh (PIK3C2B; [1]) [%]	%Inh (PIK3C2G; [1]) [%]	%Inh (PIK3CA; [1]) [%]	%Inh (PIK3CB; [1]) [%]	%Inh (PIK3CD; [1]) [%]	%Inh (PIK3CG; [1]) [%]	%Inh (PIK4CB; [1]) [%]	%Inh (PIKFYVE; [1]) [%]	%Inh (PHKG1; 1 µM) [%]	%Inh (PHKG2; 1 µM) [%]	%Inh (PIK3C2B; 1 µM) [%]	%Inh (PIK3C2G; 1 µM) [%]	%Inh (PIK3CA; 1 µM) [%]	%Inh (PIK3CB; 1 µM) [%]	%Inh (PIK3CD; 1 µM) [%]	%Inh (PIK3CG; 1 µM) [%]	%Inh (PIK4CB; 1 µM) [%]	%Inh (PIKFYVE; 1 µM) [%]
Cc1ccccc1-n1cnc2c(N)ncnc21 [SKF-97510]	0	10	0	10	0	0	0	0	0	0										
COc1ccc(Nc2nccc(NCCNC(=O)Nc3ccccc3F)n2)cc1 [GSK1379901]	0	0	0	0	0	0	0	0	11	0										
O=C(Nc1n[nH]c2cc(-c3cccc(F)c3F)ccc12)C1CC1 [SB-733894]	3	25	17	15	0	0	0	19	8	100										
CC(C)(C)c1ccc(C(=O)Nc2cn3cc(-c4cccnc4)ccc3n2)cc1	8	34	0	24	0	45	0	0	16	22										
CC(=O)Nc1nc2cnc(Nc3cc(NC(=O)c4cccc(CCC#N)c4)ccc3C)nc2s1	0	8	9	78	2	0	0	8	0	0										
Cc1cccc(-c2nc(Nc3ccncc3)c3ccccc3n2)n1 [GW855857]	47	3	0	0	0	0	0	0	0	57										
NC(=O)c1nnc2ccccc2c1N	0	10	40	14	40	0	39	44	1	4										
CS(=O)(=O)c1ccc(-c2c(-c3ncn[nH]3)sc(N3CCOCC3)c2C#N)cc1	9	7	0	14	96.9	97.3	65	57	0	40										
Cn1ccc2ncnc(Oc3ccc(Nc4nc5ccccc5[nH]4)cc3)c21	0	25	0	0	0	0	0	0	0	0										
C[C@@H]1CCCCN1c1cc(-c2ccc3c(N)n[nH]c3c2)nc(N)n1 [GSK2258759]	0	0	0	0	0	0	0	0	0	7										
Cc1cc(NCC(c2ccccc2)c2ccccc2)nc(NCc2ccc(C(F)(F)F)cc2)n1 [GW497681]	0	0	0	0	0	0	0	0	0	0										
Cc1c(O)cccc1Nc1ccnc2ccc(C(F)(F)F)cc12.Cl [GW466413]	3	0	18	48	0	0	25	0	3	11										
Cc1ccc(NC(=O)Nc2cccc(C(F)(F)F)c2)cc1 [GSK955403]											12	15	1	36	5	0	0	9	0	0
COc1cccc(-c2cc(-c3c[nH]nc3-c3ccccn3)ccn2)c1 [GW680338]	2	10	7	11	4	3	0	9	0	0										
Cl.NC(=O)c1cccc(Nc2nccc(Nc3ccc(Oc4cccc(Cl)c4)c(Cl)c3)n2)c1 [GW659008]	4	0	0	0	0	0	0	0	82	0										
O=C(Nc1ccccc1)Nc1cccc(Oc2ccc3nccn3n2)c1	0	9	0	0	0	0	14	6	0	0										
Cc1cccc(-c2nc(-c3ccc(S(C)(=O)=O)cc3)sc2-c2ccnc(NCCc3ccccc3)c2)c1	0	9	0	18	1	11	26	17	0	0										
COc1ccc2nc(-c3cccc(C)n3)nc(Nc3ccncc3)c2c1 [GSK204919]	0	0	3	0	0	0	0	0	5	81										
